PubChem BioAssay AID1868 (National Center for Advancing Translational Sciences (NCATS), 2009)
The campaign covered roughly 270,000 compounds. About 20 (0.007%) were called active. The call rests on the fitted dose curve; in most records, active means well fitted inhibition curve with a large enough effect; inconclusive means small, poorly fitted or top-dose-only effect, or effect the other way; inactive means flat fitted curve, though single readings scatter. The list is a sample of the results.

Each compound was assayed against Galactokinase (Homo sapiens) (UniProt P51570) (assay: qHTS Assay for Inhibitors of Human Galactokinase (GALK)). Settings: Purified GALK, Kinase-Glo residual ATP luminescence; series mostly up to 57.5 µM; activity change, negative = inhibition: at the top concentration.
Description: NIH Molecular Libraries Probe Production Centers Network [MLPCN] NIH Chemical Genomics Center [NCGC] MLPCN Grant: R03 MH085689-01 Assay Submitter (PI): Kent Lai (University of Utah School of Medicine, 50 N Mario Capecchi Drive, Salt Lake City, UT 84132) NCGC Assay Overview: Inherited deficiency of galactose-1-phosphate uridyltransferase (GALT) can result in a potentially lethal disorder called Classic Galactosemia (OMIM 230400). Several lines of evidence indicate that an elevated level of galactose-1-phosphate (gal-1-p), the product of galactokinase (GALK), is a major, if not sole, pathogenic mechanism in patients with classic galactosemia. Therefore, finding inhibitors of GALK is a potential novel therapy for this inherent metabolic disease and is the long term goal of this project. GALK (provided by the assay submitter) was assayed using ATP and D-(+)-Galactose (Sigma-Aldrich cat# G0750) as substrates. Promega Kinase-Glo Plus (cat# V3774) technology was used to detect the residual ATP following kinetic reaction. Briefly, the Kinase-Glo Plus contains Ultra-Glo [2] luciferase and D-luciferin which generates a bioluminescence signal from the remaining ATP.
NCGC Assay Protocol Summary: Three uL/well of ATP-buffer solution (35 uM ATP, 20mM HEPES pH8.0, 5 mM MgCl2, 60 mM NaCl, 1 mM DTT, 0.01% BSA final concentration) was dispensed into 1536-well, assay plates (Greiner, solid white medium-binding plates) with Aurora Discovery BioRAPTR Flying Reagent Dispenser (FRD; Beckton-Dickenson). Compound solution (23 nL) was transferred to the assay plate using the Kalypsys 1536-pin tool. One uL/well GALK-galactose solution (5 nM GALK, 100 uM galactose, 20 mM HEPES pH8.0, 5 mM MgCl2, 60 mM NaCl, 1 mM DTT, 0.01% BSA final concentration) was then added using the FRD yielding a total kinase reaction volume of 4 uL/ well. After 1 hour of room temperature incubation, 4 uL Kinase-Glo Plus reagent was added for a final assay volume of 8 uL/ well. Luminescence was detected with the ViewLux plate reader (Perkin Elmer, Waltham, MA) after 10 min incubation using a 1 sec exposure time and 2x binning.
On the % scale 0 is the no-effect control and ±100 the full control effect.

Chain of Galactokinase (Homo sapiens) (P51570 whole entry, looked up): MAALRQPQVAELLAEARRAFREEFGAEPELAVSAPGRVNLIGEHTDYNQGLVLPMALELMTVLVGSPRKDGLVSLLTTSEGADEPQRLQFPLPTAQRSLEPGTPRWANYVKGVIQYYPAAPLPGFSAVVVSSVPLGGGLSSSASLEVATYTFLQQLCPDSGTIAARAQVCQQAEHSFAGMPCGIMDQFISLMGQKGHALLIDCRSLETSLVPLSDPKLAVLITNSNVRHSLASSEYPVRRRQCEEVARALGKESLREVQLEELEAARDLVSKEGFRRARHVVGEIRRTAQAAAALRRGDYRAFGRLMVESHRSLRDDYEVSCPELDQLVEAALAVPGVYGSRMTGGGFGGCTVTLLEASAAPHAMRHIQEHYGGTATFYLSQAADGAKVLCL

| Compound | activity change, negative = inhibition |
| --- | --- |
| Brc1ccccc1CN1CCC(Cc2ccccc2)CC1 | -0.837% (inactive) |
| CC1CCN(C2=NC(=O)/C(=C/c3ccc(O)cc3)S2)CC1 | -3.46% (inactive) |
| CC1(C)Cc2c(sc(NC(=O)C(=O)N3CCOCC3)c2C#N)CO1 | -2.42% (inactive) |
| COc1cc(Cl)ccc1OCc1cc(C(=O)N2CC[C@@H]3CCCC[C@H]3C2)no1 | 3.62% (inactive) |
| CCOc1ccc(CN2CCNC(=O)C2CC(=O)NCCCC2CCCC2)cc1 (configuration not stated) | -3.91% (inactive) |
| CCOc1ccc(S(=O)(=O)N2CCCC(C(=O)N3CCC(C(N)=O)CC3)C2)cc1Cl (configuration not stated) | 6.26% (inactive) |
| C=CCOc1ccc(/C=C/C(=O)OCC(=O)NC2CCCCCC2)cc1 | 0.149% (inactive) |
| CN(c1ccccc1)S(=O)(=O)c1ccc(NC(=O)COc2ccccc2)cc1 | -2.58% (inactive) |
| Oc1cccc(/C=N/Nc2ccc(Cl)nn2)c1O | 3.86% (inactive) |
| O=C(NCCNc1ccc([N+](=O)[O-])cc1Cl)c1ccccc1F | 2.76% (inactive) |
| COc1ccc(S(=O)(=O)/N=C2\C=C(NS(=O)(=O)c3ccccc3)C(=O)c3ccccc32)cc1 | 2.13% (inactive) |
| Cn1c(Nc2cccc(Cl)c2)nc2ccccc21 | 3.7% (inactive) |
| CCn1c(=O)c(C(=O)NCc2ccc3c(c2)OCO3)c(O)c2ccccc21 | -0.778% (inactive) |
| O=C(Nc1ccc(Cl)c(Cl)c1)c1ccccc1NC(=O)C1CC=CCC1C(=O)O (configuration not stated) | -1.72% (inactive) |
| Cc1cccc(N2CCN(C(=O)CCS(=O)(=O)c3ccc4c(c3)NC(=O)C(C)S4)CC2)c1C (configuration not stated) | -0.901% (inactive) |
| CC(C)(C)NC(=O)C(c1ccc(Cl)cc1)N(CCO)C(=O)c1snc(C(N)=O)c1N (configuration not stated) | 9.43% (inactive) |
| O=C(CN1CCCC1)Nc1sc2c(c1C(=O)Nc1ccccc1)CCCC2 | 0.0885% (inactive) |
| O=C(N/N=C/c1cccc(OCc2ccccc2)c1)c1ccc(Br)o1 | 4.11% (inactive) |
| Cc1cc(C)n(CC(O)COc2ccc(C(C)(C)C)cc2)n1 (configuration not stated) | 6.25% (inactive) |
| COc1ccc(Oc2cn[nH]c2-c2ccc(OC)cc2O)cc1 | 6.03% (inactive) |
| CSc1nnc(NC(=O)c2nc(S(=O)(=O)Cc3ccc(C)cc3)ncc2Cl)s1 | -8.93% (inactive) |
| Cc1cc(N=Nc2ccc3ccccc3c2)ccc1O | -2.63% (inactive) |
| Cc1ccc(-c2nc(-c3ccncc3)no2)c(C)c1 | 0% (inactive) |
| CCCNC(=O)CCn1nc(-c2ccccc2)c2ccccc2c1=O | 0.567% (inactive) |

| Compound | activity change, negative = inhibition |
| --- | --- |
| COc1ccc(C(=O)/C=C/c2cccnc2)c(OC)c1 | 0.185% (inactive) |
| COc1ccc(S(=O)(=O)N2CCN(C(=O)N(C)C)C2C)cc1 (configuration not stated) | -1.94% (inactive) |
| CN(C)S(=O)(=O)N1CCC(Oc2cccc(C(=O)NCCCC3CCCC3)c2)CC1 | -10.2% (inactive) |
| O=C(Nc1ccccc1)c1ccc2c(c1)OCCCO2 | 3.05% (inactive) |
| Cc1[nH]n(C(N)=S)c(=O)c1N=Nc1ccc(Cl)cc1Cl | 4.38% (inactive) |
| O=C(NC(=S)Nc1ccc(Cl)cc1Cl)C1CC1 | 2.25% (inactive) |
| COc1cccc(CNc2ncc(-c3ccccc3)n2C)c1 | -6.73% (inactive) |
| CCOc1ccccc1/C=N/Nc1nc2ccccc2o1 | -3.29% (inactive) |
| COc1ccc(CNc2cc(C)cc(C)c2)cc1OC | 3.43% (inactive) |
| Cc1ccc(NC(=O)Nc2cccnc2)cc1 | 4.12% (inactive) |
| COc1ccc2cc(C(=O)C3CCCN(C(=O)c4sc(C)nc4C)C3)ccc2c1 (configuration not stated) | 7.03% (inactive) |
| CC(C)(C)C(=O)Nc1ccc(-c2cn3cccnc3n2)cc1 | -0.896% (inactive) |
| CC1(C(=O)N/N=C/c2cc3c(cc2Br)OCO3)CC1(Br)Br (configuration not stated) | -6.75% (inactive) |
| c1ccc(Cc2ccc(OCCn3ccnc3)cc2)cc1 | 2.93% (inactive) |
| CNS(=O)(=O)c1ccc(NC(=O)Nc2ccc3c(c2)OCO3)cc1 | 2.4% (inactive) |
| CC(=O)N(C)c1ccc(NC(=O)Nc2cccc3ccccc23)cc1 | 4.09% (inactive) |
| Cc1nonc1NC(=O)c1oc2ccccc2c1C | 4.67% (inactive) |
| O=C(NCCCN1CCOCC1)c1ccc2c(c1)N(Cc1cccc(F)c1)C(=O)c1ccccc1S2 | -2.22% (inactive) |
| CSc1ccccc1OCc1cc(C(=O)N2C[C@H]3CC[C@H]2C3)no1 | -3.8% (inactive) |
| O=C(CNC(=O)Cc1ccccc1)N=Nc1c(O)[nH]c2ccc(Br)cc12 | -8.43% (inactive) |
| O=C(O)Cc1ccc(NC(=O)Nc2cccc3ccccc23)cc1 | 0.889% (inactive) |
| COc1ccc(C(=O)NC2=NCCS2)c(OC)c1 | -5.52% (inactive) |
| CCCOC1CCCN(C(=O)c2cc(COc3cncc(Cl)c3)on2)C1 (configuration not stated) | 1.7% (inactive) |
| CCc1ccc(C(=O)NC(=S)Nc2ccccc2N2CCOCC2)cc1 | -4.65% (inactive) |

| Compound | activity change, negative = inhibition |
| --- | --- |
| Nc1cc(N)nc(SCc2cccc(F)c2)n1 | -1.43% (inactive) |
| Cc1ccc(NS(=O)(=O)c2ccc3c(c2)n(C)c(=O)c(=O)n3C)c(C)c1 | -0.414% (inactive) |
| COc1ccc(N(Cc2ccc(N(C)C)cc2)C(=O)c2ccc(S(C)(=O)=O)cc2)cc1 | -2.56% (inactive) |
| CCCCC(=O)Nc1ccccc1N1CCN(c2ccc(F)cc2)CC1 | -6.49% (inactive) |
| CC(=O)Nc1ccc(NC(=O)C2CCCN2S(=O)(=O)c2cccc(C(F)(F)F)c2)cc1 (configuration not stated) | 1.26% (inactive) |
| COc1ccc(-c2noc(CCCC(=O)NC3CCCC3)n2)cc1OC | 1.8% (inactive) |
| O=C(/C=C/c1ccco1)NC(=S)Nc1ccccc1Br | 5.8% (inactive) |
| COc1ccc(CCNC(=O)C2CCCN(S(=O)(=O)c3ccc(OC)cc3)C2)cc1 (configuration not stated) | 10.8% (inactive) |
| Cc1ccnc(NC(=O)CCNS(=O)(=O)c2ccc(C)c(C)c2)c1 | -1.07% (inactive) |
| O=C(Nc1nnc(C2CC2)s1)c1cc(Cl)sc1Cl | -5.34% (inactive) |
| COc1ccc(Nc2ncnc3sc(C)cc23)cc1 | 1.63% (inactive) |
| O=C(CN1CCC(NC(=O)C2CC2)CC1)Nc1ccccc1[N+](=O)[O-] | -0.918% (inactive) |
| Cc1cccc(C(=O)NC(=S)N(C)C2CCCCC2)c1 | -5.91% (inactive) |
| CN(CCO)c1ccc(/C=N/Nc2nncc3ccccc23)cc1 | 21.5% (inactive) |
| O=C(NCC(=O)N1CCN(c2ccccc2F)CC1)c1cccs1 | -7.14% (inactive) |
| Cc1ccc2nc(N3C(=O)C(O)=C(C(=O)c4ccco4)C3c3cccc(O)c3)sc2c1 (configuration not stated) | -6.84% (inactive) |
| C[n+]1cc(-c2ccccc2)oc1-c1ccccc1 | -1.02% (inactive) |
| Cc1cnc(NC(=O)c2ccc(Cl)nc2)s1 | 2.83% (inactive) |
| C=CCN1CCN(C(=O)CCCc2ccccc2)CC1 | 3.4% (inactive) |
| COc1ccc(N2CCN(S(=O)(=O)c3ccc4c(c3)N(C(C)=O)CCO4)CC2)cc1 | -0.739% (inactive) |
| O=C(O)CCC(=O)N(Cc1ccccc1)Cc1ccccc1 | 0% (inactive) |
| Cc1noc(C)c1CCC(=O)N1CCCC(CO)(Cc2ccccc2)C1 (configuration not stated) | 2.49% (inactive) |
| O=C(c1noc2c1CCCC2)N1CCc2ccccc2C1 | -2.74% (inactive) |
| Cc1cccc(NC(=O)c2ccc3c(=O)n(CC4CCCO4)c(=S)[nH]c3c2)c1 (configuration not stated) | 14.2% (inactive) |
